High-throughput results from PubChem BioAssay.
M1 antag: M1 muscarinic receptor (rat) antagonism; P08482; CHO-M1 cells, Fluo-4 calcium, ACh EC80 antagonist mode; hits give low values; B-score at 10 µM; 64,000 compounds, 3.4% hits;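 active = calcium fluorescence response, raw or row-and-column corrected B-score, differing from the plate sample mean either way at a set confidence level, mostly lower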
M1 ag: agonists of M1 muscarinic receptor. CHO-M1 cells, Fluo-4 calcium fluorescence, agonist mode; hits give high values. B-score at 10 µM. 64,000 compounds, 3% hits. AID 626;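 active = fluorescence rise, raw or as B-score row- and column-corrected plate score, outside the 99.7% band of its plate's samples, either direction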
Cav3 T inh: blocks human Cav3.2 T-type calcium channel; O95180; Cav3.2-expressing cells, Fluo-4 calcium fluorescence FDSS; hits give low values; B-score at 10 µM; 100,000 compounds, 4% hits; AID 449739;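 active = single-dose well whose peak fluorescence ratio is a statistical outlier from its plate by either plate-standardised score or position-corrected B-score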
Pyk2 oligo antag: blocks oligomerization of human Pyk2 in cells; Q14289; Q293 cells, Pyk2 FERM NanoBiT luminescence; hits give low values; z-score (the deposit names both 25 µM and 10 µM); 99,000 compounds, 0.83% hits; AID 1347419;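 active = Z-score of -3 or lower, scaled per plate to the spread of control and sample wells; inactive = z-score above -3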;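 also: negative z-score means lost luminescence so less FERM oligomerization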
M1 agonist conf: confirmation of rat M1 muscarinic receptor agonists; shares compounds with M1 ag; 1,700 compounds, 19% hits; fluorescence change (max-min) at 10 µM; CHO-M1 cells, Fluo-4 calcium fluorescence, agonist mode; actives lie on both sides;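 active = fluorescence change differs from the solvent-only DMSO control mean at a set confidence level in both duplicate runs; inconclusive = differs from solvent-only control mean in just one of two runs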;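 also: an EC20 dose of acetylcholine follows compound addition during the same imaging run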
M4 agonist ctr: activates rat M4 receptor in counter-screen for M1 agonists; shares compounds with M1 ag; CHO M4/Gqi5 cells, Fluo-4 calcium fluorescence, agonist mode; actives lie on both sides; fluorescence change (max-min) at 10 µM; 1,700 compounds, 9% hits; AID 1741;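 active = fluorescence change differing from the plate's solvent-only control wells at 99.7% confidence in both duplicates, whether higher or lower; inconclusive = differs from solvent controls in only one of two duplicates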
Each line names hits and unclear results; the compound was inactive in the other large screens (follow-up assays come after a bar, where shown). Only some compounds are listed: those with a hit (about 7.1% of all), similar ones and a draw of the others.

c1ccc(-n2ncc3c2ncn2cnnc32)cc1	M1 ag 27 | M1 agonist conf inactive | M4 agonist ctr inactive
COc1ccccc1CN(Cc1nc2ccccc2c(=O)[nH]1)C(=O)Nc1cccc(C)c1	none (no result: M1 antag, M1 ag)
Cc1cccc(N2CCN(C(=O)C3CCN(S(=O)(=O)c4cccc5cccnc45)CC3)CC2C)c1 (centres undefined)	M1 ag 8.6 (no result: Cav3 T inh, Pyk2 oligo antag) | M1 agonist conf inactive | M4 agonist ctr inconclusive
COc1ccc(S(=O)(=O)NCCOc2ccccc2)cc1OC	M1 ag 2.3 | M1 agonist conf inactive | M4 agonist ctr inactive
Cc1cc(Cl)c(S(=O)(=O)N2CCN(c3ccc(F)cc3)CC2)cc1OCC(N)=O	none
CC1CCCN(C(=O)CSCC(=O)Nc2nc(-c3cccs3)cs2)C1 (centres undefined)	M1 ag 6.8, Cav3 T inh -5.2 (no result: Pyk2 oligo antag) | M1 agonist conf inactive | M4 agonist ctr inactive
CCn1nnc(-c2ccccc2NS(=O)(=O)c2ccc(S(=O)(=O)N(C)C3CCCCC3)cc2)n1	none (no result: M1 antag, M1 ag)
O=C(CS(=O)(=O)c1c[nH]c2ccccc12)Nc1ccc2c(c1)OCCO2	M1 ag 3.2 | M1 agonist conf inactive | M4 agonist ctr inactive
Cn1c(=O)cc(SCC(=O)Nc2cccnc2)c2ccccc21	M1 ag 2.7 | M1 agonist conf inactive | M4 agonist ctr inactive
CC1CCCCN1C(=O)CSCC(=O)Nc1nc(-c2cccs2)cs1 (centres undefined)	M1 ag 8, Cav3 T inh -4.9 (no result: Pyk2 oligo antag) | M1 agonist conf inactive | M4 agonist ctr inactive
O=C(CSc1nnc(CN2CCOCC2)n1-c1ccccc1)N1CCc2ccccc21	none
O=C(Nc1nccs1)C12CC3CC(C1)CC(C(=O)Nc1nccs1)(C3)C2	M1 ag 4 | M1 agonist conf inconclusive | M4 agonist ctr inactive
On1c(-c2ccccc2)nc2ccc(Cl)cc21	none (no result: M1 antag, M1 ag)
COC(=O)c1c(CSc2ccc(C)c(C)c2)noc1C(=O)NCc1ccc(OC)cc1	none (no result: M1 antag, M1 ag, Pyk2 oligo antag)
NNC(=O)Cn1c(SCc2ccccc2)nc2ccccc21	none (no result: M1 antag, M1 ag)
COc1cc(-c2nnc(SCC#CCO)o2)cc(OC)c1OC	M1 ag 5.8 | M1 agonist conf inactive | M4 agonist ctr inactive
O=C(NCCc1ccccc1)[C@@H]1CC=C[C@@H]2CCN(Cc3ccccc3)C(=O)[C@@H]21	none (no result: M1 antag, M1 ag, Pyk2 oligo antag)
CC(C)(C#CCN1CCCC1)OCCC#N	none
COC(=O)C1=C(C(=O)OC)[C@@H]2N(C)c3ccccc3[C@@]23C[C@@H](CO)N=C3N1	none (no result: M1 antag, M1 ag, Pyk2 oligo antag)
CCc1cc2c(-c3ccccc3)cc(=O)oc2c(CN2CCOCC2)c1O	M1 ag 15, Cav3 T inh -8.7 | M1 agonist conf inactive | M4 agonist ctr inactive
Cc1ccc(C(=O)Nc2cccc(-c3cnc4ccccc4n3)c2)cc1	none (no result: M1 antag, M1 ag)
C=CCOC(=O)C1=C(C)OC(N)=C(C#N)C1c1ccoc1 (centres undefined)	M1 ag 21 | M1 agonist conf inactive | M4 agonist ctr inactive
Cc1cc2cc3c(cc2nc1SCC(=O)OC(C)C)OCCO3	none (no result: M1 antag, M1 ag)
C[C@@H]1NC(=O)c2cc([N+](=O)[O-])cc(I)c2NCCCC[C@@H](C(N)=O)NC(=O)[C@H](CCC(=O)O)NC1=O	none (no result: M1 antag, M1 ag, Pyk2 oligo antag)
COc1ccc2cc3cc(C(=O)Nc4ccccc4N4CCN(C)CC4)oc3nc2c1	none
COc1cc(NC(C)C(=O)N2CC(C)OC(C)C2)cc(OC)c1 (centres undefined)	none (no result: M1 antag, M1 ag)
CCOc1ccc(/C=c2\sc3nc(-c4ccco4)nn3c2=O)cc1OCC	M1 ag 105 | M1 agonist conf inconclusive | M4 agonist ctr inactive
Cc1ccc(-c2nc(CSCC(=O)N3CCN(c4ccccn4)CC3)c(C)o2)cc1	M1 antag -2.3, M1 ag 5.6, Cav3 T inh -5 (no result: Pyk2 oligo antag) | M1 agonist conf inconclusive | M4 agonist ctr inactive
CCOC(=O)n1c(=O)oc2cc(S(=O)(=O)N3CCOCC3)ccc21	none
Oc1ccc(C=Nc2ccc3ncccc3c2)c(O)c1	none (no result: Cav3 T inh, Pyk2 oligo antag)
Cc1sc2ncnc(N3CCN(c4ncccn4)CC3)c2c1C	M1 ag 2 | M1 agonist conf inactive | M4 agonist ctr inactive
CCOC(=O)c1c(C)[nH]c(C=Nc2ccc(OC)cc2)c1O	none (no result: M1 antag, M1 ag)
CCOc1ccc(NS(=O)(=O)c2ccc3[nH]cc(C(=O)NCC4CCCO4)c(=O)c3c2)cc1 (centres undefined)	none
O=C(CSc1ccccc1)Nc1cccc(NC(=O)c2ccco2)c1	none (no result: M1 antag, M1 ag)
CC1CCN(C(=O)CCNC(=O)Cn2cnc3sc4c(c3c2=O)CCCC4)CC1	none (no result: M1 antag, M1 ag)
Nc1nc(SCC(=O)Nc2ccc(Oc3ccccc3)cc2)n[nH]1	none (no result: M1 antag, M1 ag, Cav3 T inh)
NC(=O)CC(c1ccccc1)c1ccco1 (centres undefined)	none (no result: M1 antag, M1 ag)
Cc1ccc(-c2noc(CCC(=O)Nc3cccc(C#N)c3)n2)cc1	M1 ag 3.5, Cav3 T inh -4.2 | M1 agonist conf inactive | M4 agonist ctr inactive
Cc1ccc(C2C(C#N)=C(N)SC(N)=C2C#N)c(C)c1	M1 ag 11 | M1 agonist conf inactive | M4 agonist ctr inactive
CCn1c(C)nc2cc(C(=O)OC(C(F)(F)C(F)F)C(F)(F)C(F)F)ccc21	M1 antag -0.79, M1 ag 11 (no result: Cav3 T inh) | M1 agonist conf inactive | M4 agonist ctr inactive
COc1ccc(-c2cc(=O)oc3c(C)c(O)c(CN(C)C)cc23)cc1	M1 ag 6.4 | M1 agonist conf inactive | M4 agonist ctr inactive
COc1ccccc1-c1cc(-c2ccccc2)nc(SC(C(N)=O)c2ccccc2)c1C#N (centres undefined)	none (no result: M1 antag, M1 ag)
COCCNC(=O)COC(=O)/C=C/c1c(C)nn(Cc2ccc(Cl)cc2Cl)c1Cl	none (no result: M1 antag, M1 ag)
COc1ccc(-c2ccc(S(=O)(=O)n3nc(OC(=O)c4cccs4)cc3N)cc2)cc1	none (no result: M1 antag, M1 ag, Pyk2 oligo antag)
Cc1csc2ncc(C(=O)NCc3ccccn3)c(=O)n12	none (no result: Pyk2 oligo antag)
CCOC(=O)N1CCN(C(=O)CSc2nnc(-c3ccc(C(C)(C)C)cc3)o2)CC1	M1 ag 6.9 (no result: Pyk2 oligo antag) | M1 agonist conf inactive | M4 agonist ctr inactive
CCOC(=O)CN1C(=O)S/C(=C/c2ccc(N3CCCCC3)o2)C1=O	none (no result: M1 antag, M1 ag)
Cc1ccc(C(=O)NCCn2cc(SCC(=O)Nc3nnc(C)s3)c3ccccc32)cc1	M1 ag 2.9 (no result: Pyk2 oligo antag) | M1 agonist conf inconclusive | M4 agonist ctr inactive
NC(=O)c1c(NC(=O)CSc2nnc(Cc3ccccc3)n2Cc2ccco2)sc2c1CCC2	M1 ag 7.3 | M1 agonist conf inactive | M4 agonist ctr inactive
c1ccc(N2CCN(c3nc4ccccc4n4nnnc34)CC2)cc1	M1 ag 17 (no result: Cav3 T inh) | M1 agonist conf inconclusive | M4 agonist ctr inconclusive
O=C(O)C[C@H]1c2cc(C(F)(F)F)ccc2S(=O)(=O)N1C1CCN(Cc2ccccc2)CC1	none (no result: M1 antag, M1 ag, Pyk2 oligo antag)
O=C(CCCN1C(=O)c2ccccc2C1=O)Nc1ccccc1C(=O)N1CCOCC1	M1 ag 2.3 | M1 agonist conf inactive | M4 agonist ctr inactive
Cc1ccc(CCNC(=O)C2CCCN(c3nc4ccccc4o3)C2)cc1 (centres undefined)	M1 ag 7.5 | M1 agonist conf inactive | M4 agonist ctr inactive
Cc1cc(C)n(-c2ncnc3sc(C)c(C)c23)n1	M1 ag 5 | M1 agonist conf inactive | M4 agonist ctr inactive
O=C(Nc1ccc(S(=O)(=O)N2CCCCC2)cc1)c1ccncc1	M1 ag -2.9 | M1 agonist conf -22 | M4 agonist ctr -72
